PubChem BioAssay
Calls of active or inactive are those of the source.

Experiments:
[1] = test system: Plasmodium falciparum Sir2 (PF13_0152, Sir2A); test: pfSir2 binders on small-molecule microarrays, primary screen, biochemical, small-molecule microarray, 635 nm fluorescence (AID 1098); conditions: small-molecule microarray binding, fluorescence 635 nm; higher = more signal;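 note: score merges spot fluorescence intensity with its signal-to-noise ratio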
[2] = small-molecule microarray binders of probe aDKK1, primary screen, biochemical, biotinylated probe, 635/667 nm fluorescence (AID 1099); conditions: higher = more signal;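 note: score merges 667nm spot fluorescence with signal to noise across triplicate slides; reference of the scale not given here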
[3] = small-molecule microarray binders of probe aCHRDL2, primary screen, biochemical, biotinylated probe, 635/667 nm fluorescence (AID 1100); conditions: higher = more signal
[4] = splicing luciferase reporter signal modulators, primary screen, spliceosome inhibition project, cell-based, HEK293, splice +/- reporter (AID 1101); conditions: luminescence, 24 h, higher = more signal, called active from +8 up or from −8 down;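 note: HEK293 cells carrying a splicing-competent luciferase reporter gene; test concentration not given here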
[5] = target: Fibroblast growth factor 10 (Homo sapiens) (UniProt O15520); test: FGF10 binders on small-molecule microarrays, primary screen, biochemical, small-molecule microarray, 635 nm fluorescence (AID 1102); conditions: FGF10 binding, fluorescence 635 nm, higher = more signal
[6] = test system: glycogen synthase kinase-3 (GSK3A per assay name; protocol says GSK3B); test: GSK3 binders on small-molecule microarrays, primary screen, biochemical, small-molecule microarray, 635 nm fluorescence, GSK3A (AID 1103); conditions: small-molecule microarray binding, fluorescence 635 nm; higher = more signal; note: the record names both GSK3A and GSK3B
[7] = target: Epidermal growth factor receptor (Homo sapiens) (UniProt P00533); test: EGFR binders on small-molecule microarrays, primary screen, biochemical, small-molecule microarray, 635 nm fluorescence (AID 1104); conditions: EGFR binding, higher = more signal;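 note: score merges 667 nm emission intensity with spot signal to noise over triplicate slides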
[8] = target: Follistatin-related protein 3 (Homo sapiens) (UniProt O95633); test: FSTL3 binders on small-molecule microarrays, primary screen, biochemical, small-molecule microarray, 635 nm fluorescence (AID 1105); conditions: FSTL3 binding, higher = more signal;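 note: score merges emission near 667 nm and signal to noise per printed spot across three slides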
[9] = target: Dickkopf-related protein 1 (Homo sapiens) (UniProt O94907); test: DKK1 binders on small-molecule microarrays, primary screen, biochemical, small-molecule microarray, 635 nm fluorescence scan (AID 1106); conditions: DKK1 binding, higher = more signal;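 note: score merges emission near 667 nm with signal to noise over three replicate slides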
[10] = test system: Inhibin beta A chain (activin A); test: INHBA (activin A) binders on microarrays, primary screen, biochemical, small-molecule microarray, 635 nm fluorescence scan (AID 1107); conditions: small-molecule microarray binding, higher = more signal;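 note: mouse activin A protein probed at 4.33 µg/mL on printed slides; score merges bound-protein fluorescence near 667 nm with spot signal-to-noise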

Sequence of Fibroblast growth factor 10 (Homo sapiens) (O15520 whole entry, looked up): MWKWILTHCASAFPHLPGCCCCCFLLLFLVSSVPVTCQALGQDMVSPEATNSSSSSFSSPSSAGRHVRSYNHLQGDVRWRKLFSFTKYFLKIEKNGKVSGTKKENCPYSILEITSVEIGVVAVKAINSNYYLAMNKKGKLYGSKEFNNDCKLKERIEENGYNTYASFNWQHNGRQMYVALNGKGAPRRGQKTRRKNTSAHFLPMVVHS
Sequence of Follistatin-related protein 3 (Homo sapiens) (O95633 whole entry, looked up): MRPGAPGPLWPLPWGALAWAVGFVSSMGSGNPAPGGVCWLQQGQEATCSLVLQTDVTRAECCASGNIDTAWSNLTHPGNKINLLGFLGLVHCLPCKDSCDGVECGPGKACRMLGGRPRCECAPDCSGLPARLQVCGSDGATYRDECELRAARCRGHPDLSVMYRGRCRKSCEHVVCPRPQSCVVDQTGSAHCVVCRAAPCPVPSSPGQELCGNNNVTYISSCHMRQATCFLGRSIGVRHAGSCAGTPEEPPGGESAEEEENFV
Sequence of Epidermal growth factor receptor (Homo sapiens) (P00533 whole entry, looked up): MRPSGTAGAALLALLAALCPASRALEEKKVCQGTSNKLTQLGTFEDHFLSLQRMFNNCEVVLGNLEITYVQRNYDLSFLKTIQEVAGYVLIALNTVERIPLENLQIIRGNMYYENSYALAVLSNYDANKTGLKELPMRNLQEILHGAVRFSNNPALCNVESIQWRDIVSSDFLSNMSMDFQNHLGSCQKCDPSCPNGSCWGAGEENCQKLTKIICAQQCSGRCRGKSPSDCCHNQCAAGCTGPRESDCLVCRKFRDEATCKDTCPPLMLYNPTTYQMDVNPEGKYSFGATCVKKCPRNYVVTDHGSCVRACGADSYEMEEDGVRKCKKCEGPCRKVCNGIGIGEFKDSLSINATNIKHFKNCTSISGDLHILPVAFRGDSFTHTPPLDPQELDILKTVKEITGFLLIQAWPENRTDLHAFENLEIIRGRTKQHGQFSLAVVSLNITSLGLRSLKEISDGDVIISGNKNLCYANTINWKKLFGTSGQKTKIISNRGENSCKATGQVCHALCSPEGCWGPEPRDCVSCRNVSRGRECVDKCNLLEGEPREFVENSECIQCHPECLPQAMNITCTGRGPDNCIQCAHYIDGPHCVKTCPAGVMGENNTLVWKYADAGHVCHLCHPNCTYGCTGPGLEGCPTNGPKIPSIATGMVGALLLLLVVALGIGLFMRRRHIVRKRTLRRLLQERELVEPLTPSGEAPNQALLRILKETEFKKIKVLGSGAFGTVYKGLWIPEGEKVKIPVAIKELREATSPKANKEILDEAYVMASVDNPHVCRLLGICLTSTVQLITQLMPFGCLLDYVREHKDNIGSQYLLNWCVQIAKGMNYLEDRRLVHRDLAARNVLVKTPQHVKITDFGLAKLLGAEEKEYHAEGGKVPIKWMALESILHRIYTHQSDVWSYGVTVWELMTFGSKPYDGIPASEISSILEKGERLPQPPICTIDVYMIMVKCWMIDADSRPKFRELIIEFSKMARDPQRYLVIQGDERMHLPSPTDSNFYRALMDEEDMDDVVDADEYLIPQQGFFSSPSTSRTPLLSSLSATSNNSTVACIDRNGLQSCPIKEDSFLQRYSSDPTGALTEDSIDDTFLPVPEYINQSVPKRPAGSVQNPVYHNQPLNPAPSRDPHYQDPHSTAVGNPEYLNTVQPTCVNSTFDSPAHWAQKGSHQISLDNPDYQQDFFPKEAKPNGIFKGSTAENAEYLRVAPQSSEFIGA
Sequence of Dickkopf-related protein 1 (Homo sapiens) (O94907 whole entry, looked up): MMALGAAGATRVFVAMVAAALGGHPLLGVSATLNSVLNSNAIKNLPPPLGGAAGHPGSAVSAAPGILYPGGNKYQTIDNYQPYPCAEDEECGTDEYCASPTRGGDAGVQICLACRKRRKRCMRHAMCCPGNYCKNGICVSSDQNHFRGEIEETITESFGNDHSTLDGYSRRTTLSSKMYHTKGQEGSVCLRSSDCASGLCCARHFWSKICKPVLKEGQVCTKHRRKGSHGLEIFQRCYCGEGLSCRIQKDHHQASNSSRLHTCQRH

SMILES | composite z-score [1] | composite z-score [2] | composite z-score [3] | z-score [4] | composite z-score [5] | composite z-score [6] | composite z-score [7] | composite z-score [8] | composite z-score [9] | composite z-score [10]
CN1C(=O)C2C=CC(C(O)Cc3ccccc3)N(N(c3ccccc3)c3ccccc3)C2C1=O (stereo not given) | 0.86 | 0.46 | 0.733 | 0.653 (inactive) | 0.812 | -0.227 | -0.567 | -0.068 | -0.303 | 0.864
COC(=O)[C@@]1(Cc2ccc(OC)cc2)[C@H]2c3cc(C(=O)N(C)C)n(Cc4ccccc4)c3C[C@H]2CN1C(=O)c1ccccc1 | 0.656 | 0.268 | -0.332 | -2.28 (inactive) | 0.0697 | 0.0849 | -0.342 | -0.0447 | -0.128 | 0.825
CC(C)(C)OC(=O)CC[C@]1(C(=O)O)N=C(c2ccc(OCCCO)cc2)O[C@H]1c1ccccc1CN=[N+]=[N-] | 0.814 | 0.905 | 0.764 | 0.325 (inactive) | 0.253 | -0.138 | -0.554 | -0.507 | -0.134 | 0.923
CC=CC(O)C1C=CC2C(=O)N(C)C(=O)C2N1Nc1ccc([N+](=O)[O-])cc1[N+](=O)[O-] (stereo not given) | 1.1 | 0.121 | 0.636 | 0.607 (inactive) | -0.49 | -1.06 | -0.898 | -0.79 | -0.232 | 1.11
COc1c(C)cc(-c2cc3c(c(-c4ccccc4)n2)[Si](C(C)C)(C(C)C)OC3)cc1C | 0.0039 | 0.068 | -0.676 | -0.0426 (inactive) | -0.216 | -0.39 | 0.186 | -0.355 | 0.189 | 1.08
COc1ccc(C(O)C2C=CC3C(=O)N(Cc4ccccc4)C(=O)C3N2n2cnnc2)c2ccccc12 (stereo not given) | 1.83 | -0.0611 | 0.873 | -0.781 (inactive) | -1.12 | 0.233 | -1.17 | 0.127 | -1.45 | 0.48
Cc1ccc(S[C@]2(C(=O)NC(C)C)CC(=O)N(C3Cc4ccccc4C3)[C@@H]2c2ccc(CO)cc2I)cc1 | 0.944 | -0.253 | -0.398 | -1.44 (inactive) | -0.651 | 0.1 | -0.922 | -1.13 | -1.18 | -0.696
CC(C)N1CC=CC23O[C@@H]4C=CCCOC(=O)C4[C@H]2C(=O)N(CCO)[C@@H]3C1=O (stereo not given in full) | 0.154 | -0.377 | -0.0034 | -1.22 (inactive) | 0.107 | -0.504 | -0.458 | -0.762 | -0.155 | -0.101
CC(C)C[C@@H]1NC(=O)[C@H]2C[C@@H](C(=O)NCCCCCC[N+](C)(C)C)[C@@H](c3cccc(OCCO)c3)N2C1=O | 1.14 | -0.231 | -0.0365 | -0.713 (inactive) | 0.293 | 0.661 | 0.109 | 0.504 | 0.438 | 0.682
NC(=O)N1C(=O)C2C(C1=O)C1C=C(c3ccc(CO)cc3)C2C(C2CC2)N1Cc1sc2ccccc2c1Cl (stereo not given) | 0.834 | -0.0675 | 0.102 | -0.72 (inactive) | 1.25 | 1.12 | 0.553 | 1.21 | 0.307 | -0.115
Cc1ccc(S[C@]2(C(=O)O)CC(=O)N(Cc3ccccc3Cl)[C@@H]2c2ccc(CO)cc2)cc1 | -0.189 | 0.505 | 0.938 | 1.39 (inactive) | -0.165 | -0.851 | -0.84 | -1.1 | -0.817 | 0.387
COc1ccc([Si](C)(C)[C@H]2[C@H](CC(=O)N3Cc4ccccc4C[C@H]3CO)O[C@@]3(C(=O)N(Cc4cccc(N5CCCCC5=O)c4)c4ccccc43)[C@@H]2C)cc1 | 1.2 | -0.205 | -0.181 | -0.519 (inactive) | 1.14 | 0.262 | 0.795 | 1.27 | 1.12 | 0.94
COC(=O)C1(Cc2ccccc2)C=C2C(=C(c3ccccc3)C(=O)C2C)CN1 (stereo not given) | -0.208 | 1.88 | 1.39 | 0.388 (inactive) | 1.03 | -0.731 | -0.544 | -0.147 | -0.89 | 1.69
CCOC(=O)C1=CC[C@@H](c2ccccc2)N(S(=O)(=O)c2ccc(C)cc2)C1 | 0.243 | 0.617 | 0.931 | 0.259 (inactive) | -0.0077 | 0.121 | 0.0223 | 0.36 | 0.107 | 1.29
C[C@]1(C(=O)NCCN2CCOCC2)c2ccccc2C(=O)N(Cc2ccc(OC(F)(F)F)cc2)[C@H]1c1ccc(CO)cc1 | 0.654 | -0.103 | 0.604 | 0.396 (inactive) | -0.564 | -0.254 | -1.39 | -0.381 | -1.33 | -0.017
C=C(/C(=C/C[C@@H](OC(=O)c1ccncc1)c1ccccc1OCCO)c1cc(C(=O)OC)ccc1OC)C(C)C | 1.04 | -0.223 | -0.151 | -1.25 (inactive) | 1.12 | 0.759 | 0.228 | 0.467 | 0.328 | 0.787
CC(=O)n1cc(C(O)C2C=CC3C(=O)N(c4ccccc4)C(=O)C3N2Nc2ccccc2)c2ccccc21 (stereo not given) | 0.454 | 1.81 | 1.52 | -1.22 (inactive) | 0.833 | -0.669 | 0.444 | 1.19 | 0.325 | 1.93
O=c1cccc(-c2cccc(Cl)c2)o1 | 0.261 | 0.177 | 0.114 | 0.269 (inactive) | 0.227 | 0.415 | 0.167 | 0.149 | -0.0521 | 0.338
COc1ccccc1CN1C(=O)c2ccccc2[C@](Cc2ccccc2I)(C(=O)NC(C)C)[C@@H]1c1ccc(CO)cc1 | 0.672 | -0.132 | -0.0563 | -0.691 (inactive) | 1.32 | 1.3 | 0.457 | 1.28 | 0.312 | -0.0084
Cc1ccc(S[C@]2(C(=O)NCC(F)(F)F)CC(=O)N(Cc3ccccc3)[C@@H]2c2ccc(CO)cc2)cc1 | 1.54 | 0.382 | 0.767 | -0.676 (inactive) | -0.409 | -0.507 | -0.938 | -0.763 | -1.32 | -0.0219
O=C1O[C@@H](c2ccccc2)[C@@H](c2ccccc2)N2[C@@H](c3ccccc3OCCO)[C@]3(C(=O)Nc4ccc(C#CC5=CCCCC5)cc43)[C@@H](C(=O)NC[C@H](O)c3ccccc3)[C@H]12 | 1.3 | -0.108 | -0.149 | -1.13 (inactive) | 0.717 | 1.3 | 0.496 | 1.22 | 0.352 | 0.623
COc1cc2c(cc1O)C(C)N(Cc1cc3c(cc1Br)OCO3)CC2 (stereo not given) | 1 | 0.623 | 0.749 | -0.363 (inactive) | -0.0175 | -1.11 | -0.277 | -0.475 | -0.165 | 0.561
COCCCNC(=O)[C@@]1(Sc2ccc(C)cc2)CC(=O)N(C2Cc3ccccc3C2)[C@@H]1c1ccc(CO)cc1I | 0.693 | 0.59 | 0.947 | -0.697 (inactive) | -0.235 | -1.1 | -0.689 | -1.58 | -1.77 | 0.388
C=CCNC(=O)[C@@H]1[C@H]2C(=O)O[C@H](c3ccccc3)[C@H](c3ccccc3)N2[C@H](c2ccccc2OCCO)[C@@]12C(=O)N(C(=O)OCCOC)c1ccc(C#CC3=CCCCC3)cc12 | 1.26 | 0.057 | 0.144 | -1.1 (inactive) | 1.15 | 1.16 | 0.469 | 0.831 | 0.373 | -0.0496
CCOC(=O)C[C@H]1[C@H](OC(=O)Cc2ccc3c(c2)OCO3)[C@@H](NC(=O)Cc2ccc(OC)cc2)c2cc(OCCCO)ccc2N1C(=O)c1ccccc1 | 1.07 | 0.423 | 0.383 | -0.484 (inactive) | 0.647 | 0.614 | 0.0042 | 0.312 | 0.149 | 0.265
CCOC(=O)C[C@H]1[C@H](OC(=O)c2ccccc2-c2ccccc2)[C@@H](NC(=O)c2ccc3ccccc3n2)c2cc(OCCCO)ccc2N1C(=O)c1ccc2ccccc2n1 | 0.638 | -0.267 | -0.535 | -1.19 (inactive) | 0.611 | 0.0214 | 0.378 | 0.469 | 0.452 | -0.0055
